PubChem BioAssay (NCI)
About 83,000 compounds went through this panel and 20% of them were active in at least one assay; those are over-represented in the sample as a whole.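 96-well plates, one dose, 48 hours. Percent growth reported; active if below 10.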 Active and inactive are the calls of the source.

Experiments:
Assay in all cases: NCI-60 one-dose screen, 48 h (100 = growth as untreated, 0 = no growth, -100 = all killed)
Conditions in all cases: 10 µM unless noted
BT-549 breast = tested on: BT-549 breast
MDA-MB-435 melanoma = tested on: MDA-MB-435 melanoma
SW-620 colon = tested on: SW-620 colon
MCF7 breast = tested on: MCF7 breast
HCT-116 colon = tested on: HCT-116 colon
HCC-2998 colon = tested on: HCC-2998 colon
KM12 colon = tested on: KM12 colon

Measured: growth

O=C(Nc1cccc(Cl)c1)Oc1c(Br)c(Br)c(Br)c(Br)c1Br
inactive: BT-549 breast 79.5% | MDA-MB-435 melanoma 99.8% | SW-620 colon 102% | MCF7 breast 93.9% | HCT-116 colon 80.3% | HCC-2998 colon 94.7% | KM12 colon 106%

CCCCCCCCCCCCCCCCCCOc1ccccc1N
active: BT-549 breast -5.26%
inactive: MDA-MB-435 melanoma 78.7% | SW-620 colon 98.7% | MCF7 breast 75.4% | HCT-116 colon 44% | HCC-2998 colon 88.8% | KM12 colon 39.8%

COc1cc(NCCCN(CC(C)C)CC(C)C)c2ncccc2c1
active: MCF7 breast -43.4%
inactive: BT-549 breast 80.4% | MDA-MB-435 melanoma 115% | SW-620 colon 67.4% | HCT-116 colon 62% | HCC-2998 colon 86.4% | KM12 colon 84.7%

Cc1ccc(-c2c(Br)c(OC(=O)CO[C@@H]3C[C@H](C)CC[C@H]3C(C)C)c(-c3ccc(C)cc3C)c(Br)c2OC(=O)CO[C@H]2C[C@@H](C)CC[C@@H]2C(C)C)c(C)c1
inactive: BT-549 breast 85.5% | MDA-MB-435 melanoma 104% | SW-620 colon 109% | MCF7 breast 92.1% | HCT-116 colon 89.4% | HCC-2998 colon 108% | KM12 colon 107%

CCN1C(=O)N(CC)C2NC(SC)=NC21 (stereo not drawn)
inactive: BT-549 breast 103% | MDA-MB-435 melanoma 102% | SW-620 colon 97.6% | MCF7 breast 99.3% | HCT-116 colon 104% | HCC-2998 colon 99.3% | KM12 colon 102%

CCCCCCCCN1C(=O)/C(=c2\sc3n(c2=O)C2C(NN=3)N(CC)C(=O)N2CC)c2ccccc21 (stereo not drawn)
inactive: BT-549 breast 86.9% | MDA-MB-435 melanoma 57.3% | SW-620 colon 86.8% | MCF7 breast 85.2% | HCT-116 colon 63.2% | HCC-2998 colon 103% | KM12 colon 89.9%

Cc1c([N+](=O)[O-])cc(C(C)(C)C)cc1[N+](=O)[O-]
inactive: BT-549 breast 102% | MDA-MB-435 melanoma 107% | SW-620 colon 98.9% | MCF7 breast 92.8% | HCT-116 colon 87.3% | HCC-2998 colon 95.2% | KM12 colon 102%

COc1cc(NCC(O)CN(CC(C)C)C2CCCC2)c2ncccc2c1 (stereo not drawn)
inactive: BT-549 breast 89.5% | MDA-MB-435 melanoma 107% | SW-620 colon 70.5% | MCF7 breast 24.1% | HCT-116 colon 68% | HCC-2998 colon 97.3% | KM12 colon 87%

COC(=O)Nc1ccc(NC(=O)OC)cc1
inactive: BT-549 breast 84.6% | MDA-MB-435 melanoma 101% | SW-620 colon 104% | MCF7 breast 92.1% | HCT-116 colon 83.9% | HCC-2998 colon 106% | KM12 colon 111%

COc1cc(CNC(=O)CCCCC[P+](c2ccccc2)(c2ccccc2)c2ccccc2)c(OC)c2c1OCO2
inactive: BT-549 breast 37.8% | MDA-MB-435 melanoma 39% | SW-620 colon 70.7% | MCF7 breast 67.4% | HCT-116 colon 50.4% | HCC-2998 colon 57.6% | KM12 colon 45.6%

CS(=O)(=O)Nc1cc(-c2ccc3ncnc(Nc4ccc5[nH]ncc5c4)c3c2)cnc1Cl
inactive: BT-549 breast 69.3% | MDA-MB-435 melanoma 75% | SW-620 colon 90.8% | MCF7 breast 38.5% | HCT-116 colon 92.2% | HCC-2998 colon 92% | KM12 colon 102%

COc1cccc2cc(-c3cc4ccccc4[nH]3)/c(=N/C(=S)Nc3ccc(C)cc3)oc12
inactive: BT-549 breast 89.6% | MDA-MB-435 melanoma 85.1% | SW-620 colon 78% | MCF7 breast 74% | HCT-116 colon 49.3% | HCC-2998 colon 99.9% | KM12 colon 70.9%

COc1cc(-c2cc(=O)oc3cc(O)ccc23)c(OC)c2c1OCO2
inactive: BT-549 breast 90.9% | MDA-MB-435 melanoma 101% | SW-620 colon 96.6% | MCF7 breast 102% | HCT-116 colon 98.4% | HCC-2998 colon 97.3% | KM12 colon 93.8%

CCN(CC)S(=O)(=O)c1cccc([N+](=O)[O-])c1
inactive: BT-549 breast 79.1% | MDA-MB-435 melanoma 99% | SW-620 colon 100% | MCF7 breast 103% | HCT-116 colon 80.7% | HCC-2998 colon 101% | KM12 colon 108%
